The list is not random: actives were taken first. Their share in the collection is about 7.5%.
KinaseGlo FLuc: counter-screen: inhibitors of Kinase-Glo firefly luciferase; Kinase-Glo luciferase, ATP luminescence, 8 min; hit rate 0.28% among 200,000; AID 1379; Potency, µM (top dose mostly 38.3 µM), hits mostly inhibitors; further: nearly all actives have a fitted effect of over 60% in size
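Luminescence was the read-out, taken after 8-minute incubation at ambient temperature. Luciferase turned over luciferin with 10 uM ATP in imidazole pH 7.2 buffer containing KCl, MgCl2, Tween 20 and BSA.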
FLuc modulator: counter-screen for miR-21 project: firefly luciferase inhibitors or activators. purified FLuc, Km substrates, luminescence inhibition. P08659. hit rate 6.9% among 360,000. AID 588342. Potency, µM (series often up to 57.5 µM), hits mostly inhibitors; further: nearly all actives have a fitted effect of over 55% in size
Target sequence (P08659 whole entry, looked up): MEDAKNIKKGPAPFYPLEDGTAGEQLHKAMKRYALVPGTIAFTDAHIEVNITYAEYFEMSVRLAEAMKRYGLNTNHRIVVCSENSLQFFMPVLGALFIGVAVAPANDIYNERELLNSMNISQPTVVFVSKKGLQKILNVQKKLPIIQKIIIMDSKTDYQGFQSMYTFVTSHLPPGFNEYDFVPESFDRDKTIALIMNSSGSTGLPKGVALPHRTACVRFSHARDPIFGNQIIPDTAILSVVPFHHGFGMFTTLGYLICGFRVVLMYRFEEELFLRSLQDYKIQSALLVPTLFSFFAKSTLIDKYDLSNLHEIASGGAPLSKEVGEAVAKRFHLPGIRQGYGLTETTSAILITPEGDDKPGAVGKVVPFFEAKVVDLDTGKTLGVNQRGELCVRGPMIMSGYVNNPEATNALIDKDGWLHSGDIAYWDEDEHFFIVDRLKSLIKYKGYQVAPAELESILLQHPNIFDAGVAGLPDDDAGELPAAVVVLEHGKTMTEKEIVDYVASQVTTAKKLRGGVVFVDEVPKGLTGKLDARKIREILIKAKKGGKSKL
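Purified P. pyralis luciferase, 10 nM final, with Km-level 10 uM D-luciferin and 10 uM ATP in 50 mM Tris acetate pH 7.5, 10 mM Mg acetate, 0.01% Tween-20, 0.05% BSA; 6-point qHTS titration about 60 µM downward; luminescence read.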
Rab9 promoter act: activators of Rab9 promoter; Huh7 Rab9 promoter-luciferase reporter, luminescence, 24 h; Potency, µM (doses to about 9.22 µM), actives largely listed as activators; hit rate 2.8% among 320,000; AID 485297; further: nearly all actives have a fitted effect of over 60% in size
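Quantitative HTS format; Huh7 Rab9-luciferase reporter cells (1500/well) receive compound 2 h post-plating, incubate 24 h at 37 °C, then get luciferase reagent for 10 min before luminescence reading.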
NPC1 prom act: activates the NPC1 promoter | Huh7 NPC1 promoter luciferase reporter, 24 h | Potency, µM (top dose mostly 9.22 µM), usual class: activators | hit rate 2.4% among 320,000; further: nearly all actives have a fitted effect of over 60% in size
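Stably transfected Huh7 (NPC1 promoter→luciferase), 1500 cells/well in Opti-MEM + 10% FBS, 2 h settle, then compound 24 h at 37 °C. Luminescence after 10 min with Amplite reagent.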
ELG1 genotoxic: induces genotoxicity in HEK293T cells with luciferase-tagged ELG1. HEK293T ELG1-luciferase reporter, luminescence, 16 h. Potency, µM (highest dose often 46 µM), most hits filed as activators. hit rate 1.3% among 330,000. AID 504466; further: nearly all actives have a fitted effect of over 60% in size
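After overnight (16 hr) compound treatment at 37 °C, ELG1-luciferase HEK293T cells were lysed with ONE-Glo; luminescence quantified 30 min later at room temperature.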
SMN2 splice enh: SMN2 splice variant enhancement; HEK293 SMN2-luciferase splicing reporter, luminescence, 30-36 h; Potency, µM (highest dose often 46.1 µM), actives largely listed as activators; AID 1458; hit rate 2.8% among 210,000; further: nearly all actives have a fitted effect of over 55% in size
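HEK293 cells carry an SMN2 […]–luciferase reporter in which exon 7 inclusion puts luciferase in frame. Cells were plated 10-12 h before compound addition, then incubated 30-36 h at 37C. ONE-Glo luminescence was read; sodium butyrate at 4.5 mM final served as control.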
A number is an active result; – = inactive; ? = inconclusive; · = no result given; [ ] = dose if it differs, or a comment. The call rests on the fitted dose curve; in most records, active means well fitted curve in the direction sought with a large enough effect; inconclusive means small, poorly fitted or top-dose-only effect, or another doubt; inactive means no such curve, though single readings can be large; an effect the other way counts as inactive or inconclusive.

SMILES | KinaseGlo FLuc | FLuc modulator | Rab9 promoter act | NPC1 prom act | ELG1 genotoxic | SMN2 splice enh
Cc1ccsc1CN(C(=O)COc1ccc(Br)cc1)C1CCS(=O)(=O)C1 (stereo not given) | · | – | · | · | · | –
CC1=NN(c2ccccc2)C(=O)/C1=C/c1cc2cc(C)ccc2nc1N1CCCCC1 | – | ? | ? | ? | – | ?
O=C(N/N=C\c1cccc(Cl)c1)c1ccc(Cn2cccn2)o1 | – | 12µM | – | – | – | –
COc1ccccc1Oc1ccc(N/C=C/C(=O)c2ccc(C)o2)cc1 | – | 7.6µM | ? | ? | – | –
COc1ccccc1CNC(=O)c1ccc2c(c1)OCO2 | · | – | – | – | – | ·
COc1ccc(-c2noc(-c3cc(-c4ccc(F)cc4)n[nH]3)n2)cc1 | · | – | · | · | · | ·
O=C(O)COc1ccc(NC(=O)c2ccc(NC(=O)c3ccco3)cc2)cc1 | – | ? | – | – | – | –
Cc1ccc(NC(=O)c2cncc(Br)c2)cc1S(=O)(=O)N(C)C | – | 9.5µM | ? | ? | ? | 11µM
Cc1ccc(C(=O)NC2CCC(C)CC2)s1 (stereo not given) | · | ? | 0.4µM | 0.89µM | ? | ·
COc1ccccc1N(CC(=O)Nc1ccccc1F)S(C)(=O)=O | · | – | · | · | · | –
CC#C[C@@]1(O)CC[C@H]2[C@@H]3CCC4=CC(=O)CCC4=C3[C@H](c3ccc(N(C)C)cc3)C[C@]21C | – | · | · | · | · | –
COCCn1c(SCC(=O)Nc2cccc(C)c2C)nc2c(oc3ccccc32)c1=O | · | – | · | · | · | –
CCCn1c(SCc2nc(-c3cc(OC)ccc3OC)no2)nnc1-c1ccc(Cl)cc1 | · | – | · | · | · | –
CCC(=O)Nc1c(C(=O)Nc2ccc3c(c2)OCCO3)oc2ccccc12 | – | ? | 2.82µM | ? | – | 15.8µM
COC(=O)c1cc(NC(=O)c2cccc(F)c2)cc(C(=O)OC)c1 | – | ? | – | – | – | –
O=C(Cn1cc([N+](=O)[O-])cn1)Nc1ccn(Cc2c(F)c(F)c(F)c(F)c2F)n1 | – | – | – | – | – | –
O=C(Nc1ccc(COc2ccccc2)cc1)Nc1cccc(C(=O)O)c1 | · | 0.849µM | 2.82µM | ? | – | ·
Cn1cccc1/C=N/n1c(-c2ccccc2)n[nH]c1=S | – | – | – | – | – | –
O=C(N/N=C/C=C/c1ccccc1)c1ccccn1 | · | 17µM | 3.5µM | ? | ? | ·
Cc1ccc(SCCCCN2CCNCC2)cc1 | – | ? | ? | ? | – | –
Cc1c(Cc2ccccc2)c(=O)oc2c(C)c(OCC(=O)N3CCC(C(=O)O)CC3)ccc12 | · | 17µM | – | – | – | ·
COc1ccc(-n2nc(C(=O)NCC(=O)NC(C)C)c3ccccc3c2=O)cc1 | · | – | – | – | – | ·
C#CC[N+]1(CC#Cc2ccc(C)cc2)CCCCC1 | – | – | – | – | – | –
Cn1c(=O)c2ncn(CC(=O)Nc3cccc(-c4nc5ccccc5s4)c3)c2n(C)c1=O | – | 3.79µM | ? | 3.16µM | – | –
CCOc1ccc(N2C(=O)CC(NC3CCN(C(=O)c4ccc(F)cc4)CC3)C2=O)cc1 (stereo not given) | · | – | – | – | – | ·
SMILES | KinaseGlo FLuc | FLuc modulator | Rab9 promoter act | NPC1 prom act | ELG1 genotoxic | SMN2 splice enh
O=C(NCC1CCCO1)c1cc(-c2ccccc2)on1 (stereo not given) | – | 15µM | 2.5µM | 2.5µM | 10µM | 35µM
Nc1c(C(=O)NC2CCCC2)c2nc3ccccc3nc2n1N | · | 17µM | – | – | – | ·
Oc1c(C=C2N=c3ccccc3=N2)sc(=S)n1-c1ccccc1 | – | – | – | – | – | –
COCCn1c(SCC(=O)Nc2ccc(C)cc2)nc2c(oc3ccccc32)c1=O | – | – | – | – | ? | ?
COc1ccc(O)c(C(=O)c2cnn(-c3ccc(Cl)cc3)c2)c1 | · | 17µM | – | – | – | ·
Oc1ccc(-c2csc(Nc3ncccn3)n2)cc1 | – | 3µM | 0.56µM | 2µM | 4.6µM | 25µM
CCc1ccc(C(=O)Nc2cccc(-c3nc4cc(C(C)C)ccc4o3)c2)cc1 | · | 2.7µM | · | · | · | –
Cc1ccc(COC(=O)CN2C(=O)NC3(CCCCC3C)C2=O)cc1 (stereo not given) | · | – | – | – | – | ·
Cn1ccnc1SCC(=O)Nc1sccc1C#N | – | – | – | – | – | –
COc1ccc(C(=O)N/N=C(/C)c2cccc(NC(=O)C(F)(F)F)c2)cc1 | – | 10.7µM | ? | 3.55µM | ? | 10µM
COc1ccc2c(/C=N/Nc3ccc(C(=O)O)cc3)c[nH]c2c1 | · | 1.3µM | 1.4µM | 0.79µM | ? | ·
